The text below walks through data of PubChem BioAssay AID504329 (Southern Research Specialized Biocontainment Screening …, 2011).

Hit rate of the full screen: of about 340,000 compounds, about 1,000 (0.29%) were called active. Cut-off read from the data, not from the text of the source: inconclusive = inhibition above about 27% without an active follow-up result; inactive = below that. These entries were drawn from the full list. Potency and affinity values are given separately.

The test can be described thus: NS1A inhibition, H1N1 influenza, cell based functional assay (AID 504329). The conditions noted are these: percent inhibition, at 12.5 µM, stronger effect = higher value.
In the case of `Cc1cccc(C)c1C(=O)N[C@@H](Cc1ccccc1)C(=O)O`, the inhibition – broadly, the relative decrease from the control value, in per cent – is 2.25% (inactive).
Regarding `O=C(NN=Cc1ccccc1O)C1CC1`, the inhibition was -17.2% (inactive).
For the molecule `O=C(N/N=C/c1ccccc1O)NC12CC3CC(CC(C3)C1)C2`, the inhibition is -3.3% (inactive).
The same measure for `O=c1[nH]c2cc(Cl)c(Cl)cc2o1`: -8.2% (inactive); for `O=C(COC(=O)C1(c2ccccc2)CC1)NNC(=O)c1ccccc1F`: -15.8% (inactive).
In the case of `Cc1c(N=Nc2c(O)n(C)c(=O)n(C)c2=O)c(=O)n(-c2ccccc2)n1C`, the inhibition was 3.65% (inactive).
The result for `Cc1c(N=Nc2ccc(O)cc2)c(=O)n(-c2ccccc2)n1C` reads -3.89% (inactive); that for `CC1(C)CC(=O)C(N=Nc2ccc(-c3ccccc3)cc2)=C(O)C1`, 10.2% (inactive).
The result for `CC1(C)CC(=O)C(N=Nc2c(Cl)cc(Cl)cc2Cl)=C(O)C1` reads 9.91% (inactive); that for `Cc1cc(NC(=O)CC(C)C)c(=O)n(Cc2c(F)cccc2Cl)c1`, -1.36% (inactive).
Regarding `Cc1ccc(S(=O)(=O)N2CCN(C(=O)CC3CCCC3)CC2)cc1`, the inhibition was 2.13% (inactive).
The same measure for `Cc1cc(C)c2nc(SCC(=O)NNC(=O)c3ccco3)c(C)cc2c1`: -0.91% (inactive); for `Cc1ccc(S(=O)(=O)N2CCCCC2)cc1C(=O)N1CCCCCC1`: -15.6% (inactive); for `CCOC(=O)C1CCN(C2CCN(C(=O)c3oc4c(F)cccc4c3C)CC2)CC1`: -2% (inactive).
The result for `Cc1ccc(S(=O)(=O)N(CCC(=O)NCc2ccccc2F)c2ccccc2)cc1` reads -14.3% (inactive).
The result for `CC(=O)c1ccc(NC(=O)Nc2ccc(Br)cc2C)cc1` reads 1.12% (inactive); that for `C=C(C)COc1ccc(-c2[nH]ncc2Oc2ccccc2OC)c(O)c1`, -3.04% (inactive).
With `O=[N+]([O-])c1ccccc1/C=C/C=N/N1CCCCC1`, the inhibition was 4.44% (inactive).
With `O=[N+]([O-])c1ccccc1/C=N\N1CCN(c2ccccc2)CC1`, the inhibition was 17% (inactive).
The same measure for `CCNc1c(C(=O)O)ccc2c1C(=O)c1ccccc1C2=O`: 10.3% (inactive); for `O=C1c2ccccc2-c2c1cccc2C(=O)N1CCCCCC1`: -0.29% (inactive).
The result for `CC1CC(C)CN(C(=O)c2cccc3c2-c2ccccc2C3=O)C1` (configuration not stated) reads -15% (inactive); that for `O=C(O)c1ccc2c(c1Nc1ccccc1)C(=O)c1ccccc1C2=O`, 16.9% (inactive).
Regarding `O=C1c2ccccc2-c2c1cccc2C(=O)N1CCCCC1`, the inhibition is -10.6% (inactive).
The same measure for `O=C1c2ccccc2C(=O)c2c1ccc(C(=O)N1CCCCC1)c2NCCO`: 21.2% (inactive); for `CC1CCCN(C(=O)CN2C(=O)c3ccccc3C2=O)C1` (configuration not stated): -0.8% (inactive); for `CCN(CCN(C)C)C(=O)c1ccc2c(c1NCCO)C(=O)c1ccccc1C2=O`: 12.9% (inactive).
The same measure for `CCOC(=O)c1sc(C)c2c(=O)n(CCCN3CCOCC3)cnc12`: -0.01% (inactive); for `Cc1cc(C(=O)NCc2cccnc2)n(-c2ccccc2)n1`: 24.2% (inactive).
The result for `CC(C)(C)OC(=O)N[C@H](C(=O)OC(C)(C)C)c1ccc(C(F)(F)F)cc1` reads 8.11% (inactive); that for `COC(=O)CNC(=O)Cn1c(=O)n(Cc2ccc(F)cc2)c(=O)c2sccc21`, 0.76% (inactive).
As to `COc1ccc(CCC(=O)NCCS(=O)(=O)N2CCN(c3ccc(OC)cc3)CC2)cc1`, the inhibition is 1.44% (inactive).
The same measure for `COC(=O)c1sc2ncccc2c1OCc1cccc(Cl)c1`: 1.6% (inactive); for `Cc1cc(C)cc(OCC(=O)Nc2nonc2NC(=O)COc2cc(C)cc(C)c2)c1`: -4.28% (inactive).
The result for `Nn1c(SC/C=C/c2ccccc2)nnc1-c1cccnc1` reads -6.35% (inactive); that for `Nn1c(SC/C=C/c2ccccc2)nnc1-c1ccncc1`, -1.07% (inactive).
The same measure for `CN(c1ncc(C(F)(F)F)cc1Cl)N1C(=O)c2cccc(N)c2C1=O`: -4.28% (inactive); for `COc1ccccc1N1CCN(C(=O)c2sc3ncn(CC(=O)N4CCC(C)CC4)c(=O)c3c2C)CC1`: 6.39% (inactive).
In the case of `CN(Cc1nc(CC2CC2)no1)CC12CC3CC(CC(C3)C1)C2`, the inhibition is -6.9% (inactive).
The result for `O=C(c1ccc(O)cc1)c1ccc(Cl)cc1` reads -10.1% (inactive).
The result for `O=C(c1ccc(O)cc1)c1ccc(C(=O)c2ccc(O)cc2)cc1` reads -19.1% (inactive).
The same measure for `CCOCCCNC(=O)C1c2ccccc2C(=O)N2CCc3ccccc3C12` (configuration not stated): 24.7% (inactive); for `COc1ccc(Nc2cccc3ccccc23)cc1`: -1.24% (inactive); for `CC(C)Nc1ccccc1`: -4.73% (inactive).
Consider `CC(=O)Nc1ccc(Nc2ccccc2)cc1`, for which the inhibition is -4.36% (inactive).
The same measure for `Cc1ccc(Nc2ccccc2)cc1`: 9.38% (inactive); for `COc1ccccc1Nc1ccc(N)cc1`: 10.9% (inactive).
As for `Nc1ccccc1Nc1ccccc1`, the inhibition is 18.3% (inactive).
The result for `COc1ccc(Nc2cccccc2=O)cc1` reads -2.41% (inactive); that for `Cc1ccc(Nc2cccccc2=O)cc1`, -5.45% (inactive).
The result for `CC(CN1CCN(C)CC1)OC(=O)c1cccc(F)c1` (configuration not stated) reads -2.72% (inactive); that for `COc1cc(OC)c(CN2CCC(Cc3ccccc3)CC2)cc1Br`, -20.9% (inactive).
The same measure for `COc1ccc(NC(=O)CSc2nc3[nH]ncc3c(=O)[nH]2)cc1OC`: -0.08% (inactive); for `COc1cccc(CNc2nc3nc(C)c(Cl)c(C)n3n2)c1`: 0.89% (inactive).
Turning to `CCc1nnc(NC(=O)COC(=O)c2cc(OC)cc(OC)c2)s1`, the inhibition is 1.22% (inactive).
The same measure for `CCc1ccc(NC(=O)C2CCN(c3ncnc4c3nc3n4CCCCC3)CC2)cc1`: -5.69% (inactive); for `CCOc1ccc2oc(C(=O)N(Cc3nnc(-c4ccccc4Cl)o3)C3CC3)c(C)c2c1`: -5.39% (inactive).
The same measure for `CC(C)c1ccc(CNC(=O)CSCC(=O)Nc2ccc3ccccc3c2)cc1`: 1.48% (inactive); for `CCc1nn(CC(=O)NC2CCN(Cc3ccccc3)CC2)c(=O)c2cc3cc(F)ccc3n12`: 0.23% (inactive).
The result for `Cc1cc(C)c(NC(=O)CS(=O)CC(=O)Nc2ccc(-n3cnnn3)c(C)c2)c(C)c1` (configuration not stated) reads -3.45% (inactive); that for `C/C(=C/c1ccccc1)C(=O)N1CCN(c2ccc(F)cc2)CC1`, -28.5% (inactive).
Take `c1ccc(Nc2ccc(Nc3ccccc3)cc2)cc1`: the inhibition is 26.8% (inactive).
The result for `c1ccc(Nc2ccccc2)cc1` reads -1.53% (inactive); that for `CC(C)c1nc(SCC(=O)N2CCCCCC2)c2c(=O)n(C)c(=O)n(C)c2n1`, -2.22% (inactive); that for `COc1ccc(CNCCC(c2ccc(OC(C)C)cc2)C(C)C)cc1OC` (configuration not stated), 5.92% (inactive).
The result for `COc1ccc(CNCCC(c2ccc(OC(C)C)cc2)c2ccccc2OC)cc1` (configuration not stated) reads 13.4% (inactive); that for `COc1ccccc1C(CCNCc1ccccc1)c1ccc(OC(C)C)cc1` (configuration not stated), 11.1% (inactive).
The result for `COc1ccc(C(CCNCc2ccc(OC(C)C)cc2)c2ccccc2OC)cc1` (configuration not stated) reads 3.25% (inactive); that for `COc1ccc(CNCCC(c2ccc(OC)cc2)c2ccccc2OC)cc1` (configuration not stated), -0.73% (inactive); that for `COc1ccc(C(CCNCc2ccc(N(C)C)cc2)c2ccccc2)cc1` (configuration not stated), 25.2% (inactive).
For `O=C(CCc1c[nH]c2ccccc12)NCc1cccc(Cl)c1`, the inhibition was 15.9% (inactive).
The result for `Cc1cc(=O)oc2cc(OCC(=O)Nc3c(C)n(C)n(-c4ccccc4)c3=O)c(Cl)cc12` reads -7.09% (inactive); that for `Cc1cc(=O)oc2cc(OCC(=O)N(C)C3CCS(=O)(=O)C3)c(Cl)cc12` (configuration not stated), -3.85% (inactive).
The result for `CN(C)/C=C1/C(=O)NC(=O)N(CCNc2ncc(C(F)(F)F)cc2Cl)C1=O` reads -1.37% (inactive).
As to `CN(C)C(=O)CCc1ccc2c3c([nH]c2c1)[C@]1(C)[C@@H](C(=O)N2CCCCC2)C[C@H](CC(=O)NCCN2CCOCC2)C(=O)N1CC3`, the inhibition was 8.89% (inactive).
The result for `S=C(NCc1cccs1)NCC1CCCO1` (configuration not stated) reads -5.35% (inactive).
On to `Cc1ccc(S(=O)(=O)N(C)CCCC(=O)Nc2ccc(C)cc2C)cc1`, for which the inhibition is -2.08% (inactive).
The result for `Cc1ccc(S(=O)(=O)N(C)CCCC(=O)Nc2cccc3ccccc23)cc1` reads 2.47% (inactive).
As for `Cc1ccccc1N=Nc1ccc(O)c2ncccc12`, the inhibition is 11.8% (inactive).
The same measure for `Cc1ccc(N=Nc2ccc(O)c3ncccc23)cc1`: -1.47% (inactive); for `Cc1ccc(N=Nc2ccc(O)c3ncccc23)cc1C`: -4.94% (inactive); for `Oc1ccc(N=Nc2ccccc2C(F)(F)F)c2cccnc12`: 18.7% (inactive).
The same measure for `CCOc1ccc(NC(=O)CN(C)C(=O)CSCc2c(C)noc2C)cc1OCC`: -3.36% (inactive); for `COc1ccc(CC(=O)NNC2=Nc3cccc4cccc2c34)cc1OC`: -25.3% (inactive).
The result for `O=C1c2ccccc2C(=O)N1CCc1nc2ccccc2c(=O)n1Cc1ccco1` reads -1.09% (inactive); that for `O=C(Cc1ccc(N(CCCl)CCCl)cc1)NC(Cc1ccc(Cl)cc1)C(=O)O` (configuration not stated), -4.27% (inactive); that for `CC(C(=O)NCC1(c2ccccc2)CCOCC1)N1CCOCC1` (configuration not stated), -3.8% (inactive).
On to `C=CCN1C=CC(=CC=C(C#N)C#N)C=C1`, for which the inhibition was 4.22% (inactive).
In the case of `CCCCCCN1C=C/C(=C\C=C(C#N)C#N)c2ccccc21`, the inhibition is 18.4% (inactive).
The result for `CCN(CC)C(=O)c1nn(Cc2ccccc2)c(=O)c2ccccc12` reads -5.91% (inactive); that for `Cc1cc(C(=S)N2CCOCC2)c(C)n1-c1ccc(F)cc1`, 1.72% (inactive).
With `Cc1ccc(-n2c(C)cc(C(=S)N3CCOCC3)c2C)cc1C`, the inhibition was 12.2% (inactive).
The same measure for `O=C(NC1(c2ccccc2)CC1)C1CCC(=O)N(Cc2ccc(Cl)cc2)C1` (configuration not stated): 8.58% (inactive); for `O=[N+]([O-])c1ccccc1N/N=C1\CC2CC=CC12` (configuration not stated): 21.6% (inactive); for `CC1CCC/C(=N/Nc2ccc([N+](=O)[O-])cc2[N+](=O)[O-])C1` (configuration not stated): 10.6% (inactive).
The result for `CC1C/C(=N\Nc2ccc(S(N)(=O)=O)cc2[N+](=O)[O-])CC(C)(C)C1` (configuration not stated) reads 8.9% (inactive); that for `O=[N+]([O-])c1ccc(N/N=C2\CC3CC=CC23)cc1` (configuration not stated), -1.23% (inactive).
